Bioassay records: PubChem BioAssay, National Center for Advancing Translational Sciences (NCATS)
Shown are actives, neighbours in structure and some others; about 20% of the full set was active somewhere.
Pf growth 48h: P. falciparum growth inhibition at 48 hours (one generation). 5.9% of 310,000 active. Potency, µM (series often up to 28.7 µM), for inactives: at the highest dose activity change, negative = inhibition, actives largely listed as inhibitors. P. falciparum luciferase growth in erythrocytes, 48 h; further: potency means the concentration at half of the fitted maximal effect; on the % scale 0 is the no-effect control and ±100 the full control effect
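Luciferase-expressing P. falciparum in infected erythrocytes (2% hematocrit, 0.1% parasitemia final) in RPMI 1640/0.5% Albumax were exposed to compound for 48 hours at 37 C, 5% CO2; growth read as luminescence.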
CHX counter: affects cycloheximide protein synthesis inhibition readout, counter-screen | cell reporter, cycloheximide protein synthesis inhibition counterscreen | max response, % | 12% of 300,000 active; in the data active means max response mostly above about 13%, no sharp cut-off; inactive means mostly below about 14%; further: read at 38.3 µM for the half of the compounds with a filed dose; 0% is about no effect
HCMV inh: inhibitors of human cytomegalovirus | HFF cells, HCMV-luciferase reporter, 72 h; stronger effect = lower value | activity change, negative = inhibition, % at 57.5 µM | 4.5% of 410,000 active | AID 1259415; in the data active means activity change below about -60%; inconclusive means no clear call, values can overlap the other calls; inactive means above about -39%; further: on the % scale 0 is the no-effect control and ±100 the full control effect
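Human foreskin fibroblasts infected with luciferase-reporter HCMV at MOI 1 PFU/cell, compounds at two doses. Luciferase measured 72 h post infection; normalized to buffer-only basal and Salinomycin (10uM) controls.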
Pf growth 96h: inhibits malaria parasite growth, 96 h; P. falciparum luciferase reporter growth, 96 h; Potency, µM (doses to about 28.7 µM), without a hit: at the top dose activity change, negative = inhibition, hits mostly inhibitors; 6.9% of 320,000 active; AID 504834; further: potency means the concentration at half of the fitted maximal effect; on the % scale 0 is the no-effect control and ±100 the full control effect
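Cell-based qHTS: luciferase-tagged P. falciparum in erythrocytes (2% hematocrit, 0.05% parasitemia final) incubated with compounds for 96 hours, 37 C, 5% CO2; luciferase detection reagent then added and luminescence measured.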
Shiga inhibitor: inhibitors of Shiga toxin in Vero cells; Vero cells, Shiga toxin protein synthesis inhibition reporter; inhibition, % at 38.7 µM; 9.2% of 290,000 active; in the data active means inhibition mostly above about 28%, no sharp cut-off; inactive means mostly below about 43%; further: 0% is about no effect
The depositor's hits bear a star; i = inactive; ? = inconclusive; nt = no result shown; + = active, no number; [ ] = dose if it differs, or a comment. Unless noted, the call rests on the fitted dose curve; in most records, active means well fitted inhibition curve with a large enough effect; inconclusive means small, poorly fitted or top-dose-only effect, or another doubt; inactive means no such curve, though single readings can be large or run the other way.

SMILES | Pf growth 48h | CHX counter | HCMV inh | Pf growth 96h | Shiga inhibitor
O=C(Nc1sc2c(c1C(=O)O)CCCC2)c1cccc(Cl)c1 | 46% | 50* | 28 | 27% | 98*
COc1ccc(CN(C)Cc2nc3scc(-c4ccccc4)c3c(=O)[nH]2)cc1OC | ? | -2 | -60* | ? | -4
Cn1c(SSc2ccc(-c3cccnc3)n2C)ccc1-c1cccnc1 | nt | nt | -37 | nt | nt
O=C(CC1(CC2=NS(=O)(=O)c3ccccc3N2)CCCC1)NCCc1ccccc1 | ? | 8.5* | -68* | 0% | 18
O=C(CN1C(=O)/C(=C\c2ccc(F)cc2)Oc2ccccc21)NCc1ccco1 | -3% | 1 | 11 | -28% | 14
C=CCn1c(SCC(=O)Nc2ccc(NC(=O)c3ccco3)c(OC)c2)nnc1-c1ccncc1 | 13µM* | -1 | -17 | ? | -11
O=C(CNC(=O)c1ccc(Br)o1)NNC(=O)c1ccccc1F | 7% | -2 | nt | 1% | -5
C/C(=N\N1CCN(c2ccccc2)CC1)c1ccco1 | 20% | 28* | -7 | -3% | +
COc1ccc(NC(=O)C(C2CC2)n2c(=O)c(-c3cc4ccccc4[nH]3)nc3ccccc32)cc1 (configuration not stated) | nt | nt | -97* | nt | nt
COc1cc(CSc2nnnn2-c2ccc(C)cc2)cc(OC)c1OC | ? | 2 | -89* | 119% | -9
O=C1C2C3C=CC(C3)C2C(=O)N1CCCCCCN1C(=O)C2C3C=CC(C3)C2C1=O (configuration not stated) | 138% | 48* | -15 | -15% | 68*
CCOC(=O)CSc1nc2sc3c(c2c(=O)n1-c1ccc(OC)cc1)CC(C(C)C)OC3 (configuration not stated) | nt | nt | 18 | nt | nt
Cc1cc(C(=O)N/N=C/c2cccs2)no1 | 29% | 40* | 10 | 20% | 58*
COc1ccc(C2c3ccc(O)cc3Oc3ncn4nc(-c5ccccn5)nc4c32)cc1OC (configuration not stated) | 10µM* | 6 | -7 | -4% | 15
CCN(CCn1cccn1)Cc1nc(-c2ccc(OC)cc2)no1 | 6% | 4 | 9 | ? | 14
O=[N+]([O-])c1ccc(NC(=S)N2CCN(c3ccc(F)cc3)CC2)cc1 | 5% | -5 | -31 | 32% | -20
CCc1ccc(/C=C2/SC(=S)N(CCCC(=O)Nc3ccccc3C(=O)O)C2=O)cc1 | -2% | -4 | -35 | 19% | -15
Cc1ccccc1C(=O)Nc1ccc(Cl)cn1 | 173% | 24* | 36 | ? | 115*
CC(=O)c1ccc(NC(=O)Cn2nc(N3CCN(c4ccccc4)CC3)ccc2=O)cc1 | nt | nt | -10 | nt | nt
Cn1ncc(Br)c1C(=O)N1CCc2ccccc21 | 0% | -2 | -3 | -8% | 16
Cc1nc(NC(=O)c2cccnc2)ccc1Br | 51% | 32* | 142 | nt | 57*
CN1CCN(CCCOc2ccc(-c3ccccc3)cc2)CC1 | ? | 27* | 31 | -7% | 75*
O=C1/C(=C/c2cccnc2)SC(=NCc2ccccc2)N1Cc1ccccc1 | 0% | 4 | -15 | -29% | 2
CC(=O)N1N=C(c2ccco2)CC1c1ccc(C)cc1 (configuration not stated) | 11% | -4 | -16 | 26% | 20
CCCOc1ccc(C(=O)Nc2ccc(S(=O)(=O)NC3=NCCCCC3)cc2)cc1 | 5.9µM* | nt | -62* | 10µM* | nt
SMILES | Pf growth 48h | CHX counter | HCMV inh | Pf growth 96h | Shiga inhibitor
Cc1cc(C)nc(N2CCN(C(=O)c3ccc(S(=O)(=O)N4CCCCCC4)cc3)CC2)n1 | -4% | -3 | -7 | -16% | 20
CCOc1cc(N2CCOCC2)c(OCC)cc1NC(=O)CN1CCC(Cc2ccccc2)CC1 | -22% | -1 | 12 | ? | -13
c1ccc(CN2CCN(c3nc4ccccc4s3)CC2)cc1 | 117% | 53* | -14 | 132% | 96*
COc1cccc(CNC(=O)N2CCc3c(sc4c3CCCC4)C2c2ccc(F)cc2)c1 (configuration not stated) | nt | nt | -26 | nt | nt
O=C(COc1ccccc1O)Nc1ccc(Cl)cc1 | 0% | 28* | -16 | nt | 56*
CNc1nc(N)c(C(=O)Nc2cc(C)on2)s1 | 196% | 30* | 5 | 16% | 88*
O=C(N/N=C/c1ccc(-c2ccc([N+](=O)[O-])cc2)o1)C(O)c1ccccc1 (configuration not stated) | -2% | 0 | -26 | -5% | 13
CCC(Sc1nnc2c(n1)[nH]c1ccccc12)C(=O)Nc1ccccc1OC (configuration not stated) | nt | nt | 87 | nt | nt
O=C(NCCCn1ccnc1)c1ccc2ccccc2c1 | 1% | 1 | 29 | 12µM* | 15
Cc1sc2ncn(CC(=O)Nc3ccc(C(C)C)cc3)c(=O)c2c1S(=O)(=O)N1CCN(c2ncccn2)CC1 | nt | nt | 26 | nt | nt
C=CCn1c(O)c(N=Nc2ccccc2)c2ccccc21 | 2% | -3 | 50 | -1% | -3
COc1cc(CNc2ccc(N3CCN(C(C)=O)CC3)cc2)ccc1OCc1ccccc1 | -22% | 23* | -5 | 41% | 52*
CCOC(=O)c1c(C)c(-c2ccccc2)n(CC(=O)Nc2cc(C)cc(C)c2)c1C | nt | nt | -97* | nt | nt
CN1CCCN(C(=O)CNC(=O)c2ccccc2Br)CC1 | nt | nt | 7 | nt | nt
COc1ccc2cc(C(C)=O)c(=O)oc2c1 | 11% | 11 | -22 | -11% | 12
Cc1nc2nc(SCC(=O)NCCCN3CCCC3)nn2c(C)c1Cc1ccccc1Cl | ? | -5 | ? | 1% | 17
Cc1ccc(OCc2nc(C#N)c(NCc3ccc4c(c3)OCO4)o2)cc1 | -15% | 11 | -5 | 12% | -15
Cc1ccc(OCCC(=O)Nc2cc(S(=O)(=O)N3CCOCC3)ccc2N2CCCC2)cc1 | nt | nt | 0 | nt | nt
O=C(NCCc1cccnc1)C1CCC(=O)N(CCc2cccc(F)c2)C1 (configuration not stated) | 37% | 10 | 10 | ? | 2
Cc1ccc(-c2nc3ccccc3[nH]2)cc1NC(=O)COc1ccccc1[N+](=O)[O-] | nt | nt | -88* | nt | nt
FC(F)(F)C(Cl)Br (configuration not stated) | -27% | nt | nt | -50% | nt
CCOc1cc2c(cc1O)C(=NO)CC1C2CCC2(C)C(O)CCC12 (configuration not stated) | nt | nt | -76* | nt | nt
OCCN1CCN(CCOc2ccccc2-c2ccccc2)CC1 | -13% | -1 | -23 | -35% | -6
Cc1ccc(/C=C2\SC(=S)N(CC3CCCO3)C2=O)o1 (configuration not stated) | -30% | 1 | -85* | ? | 9
O=[N+]([O-])c1ccc(Nc2ccc3ccccc3c2)nc1 | -93% | 45* | 6 | ? | 89*
CCN(CC)S(=O)(=O)c1cccc(C(=O)N/N=C/c2ccc(O)c(O)c2O)c1 | -12% | -3 | 34 | -3% | 4
